High-throughput results as filed in PubChem BioAssay.
An excerpt weighted towards active compounds, which were near 7.5% of everything screened.
Giardia FBPA inh = Giardia lamblia aldolase inhibition | purified Giardia FBPA | 290,000 tested, 0.71% active | A8B2U2 | Potency, µM (highest dose often 59.6 µM), for the others: at the highest dose activity, negative = inhibition, actives largely listed as inhibitors; further: potency means the concentration at half of the fitted maximal effect; nearly all actives have a fitted effect of over 55% in size
Target sequence (A8B2U2 whole entry, looked up): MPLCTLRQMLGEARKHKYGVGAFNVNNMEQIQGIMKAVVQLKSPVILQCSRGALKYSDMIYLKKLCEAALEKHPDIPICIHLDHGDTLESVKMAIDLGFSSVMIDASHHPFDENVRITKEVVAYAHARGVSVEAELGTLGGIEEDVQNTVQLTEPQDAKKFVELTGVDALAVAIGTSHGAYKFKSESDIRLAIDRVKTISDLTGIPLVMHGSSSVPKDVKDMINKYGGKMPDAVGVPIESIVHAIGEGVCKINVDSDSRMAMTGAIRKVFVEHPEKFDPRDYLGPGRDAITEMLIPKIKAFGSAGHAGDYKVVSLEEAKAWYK
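Giardia FBPA (40 nM reagent) was preincubated 10 min at RT with compound (up to 57.5 uM final), then substrate plus GAPDH/TPI/NAD/arsenate coupling system with diaphorase/resazurin was added; resorufin fluorescence (525/598 nm) was read after 20 min.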
FMDV antiviral = antivirals against foot and mouth disease virus | FMDV antiviral cell-based qHTS | Potency, µM (series often up to 57.9 µM), without a hit: at the highest dose activity change, negative = inhibition, most hits filed as inhibitors | 410,000 tested, 1.2% active | AID 1159524; calls by dose curve; tested in HEK293T cells; further: read-out not given here; potency means the concentration at half of the fitted maximal effect; nearly all actives have a fitted effect of over 45% in size
HCV inhibitor = blocks hepatitis C virus; Potency, µM (top dose mostly 41.8 µM), for inactives: top-dose activity change, negative = inhibition, actives largely listed as inhibitors; 340,000 tested, 3.4% active; AID 651820; Huh7.5.1 HCVcc-Cre infection, luciferase reporter, 44 h; further: potency means the concentration at half of the fitted maximal effect
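Seed cells (1,000/well) for 4 h; treat with compound and infect with HCVcc-Cre, moi about 0.5. Incubate 44 h, then detect luciferase activity.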
Vaccinia Venus = vaccinia inhibition (Venus reporter); Vaccinia virus Venus reporter expression, fluorescence; Potency, µM (titrated, usually from 36.5 µM), for inactives: top-dose activity change, negative = inhibition, usual class: inhibitors; 330,000 tested, 0.46% active; AID 720580; calls by dose curve; tested in A549 cells; further: potency means the concentration at half of the fitted maximal effect; nearly all actives have a fitted effect of over 30% in size
Vaccinia mCherry = vaccinia inhibition (mCherry reporter); Potency, µM (highest dose often 36.5 µM), inactives show at the highest dose activity change, negative = inhibition, usual class: inhibitors; 310,000 tested, 0.63% active; Vaccinia virus mCherry reporter infection, fluorescence; AID 720579; calls by dose curve; tested in A549 cells; further: potency means the concentration at half of the fitted maximal effect; nearly all actives have a fitted effect of over 35% in size
HCMV antiviral = human cytomegalovirus inhibition | 410,000 tested, 4.5% active | activity change, negative = inhibition, % at 57.5 µM | HFF cells, HCMV-luciferase reporter, 72 h; hits give low values; in the data active means activity change below about -60%; inconclusive means no clear call, values can overlap the other calls; inactive means above about -39%
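Human foreskin fibroblasts infected with luciferase-reporter HCMV at MOI 1 PFU/cell, compounds at two doses. Luciferase measured 72 h post infection; normalized to buffer-only basal and Salinomycin (10uM) controls.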
Starred values were filed as active, the others as inactive; [ ] = another dose, or the depositor's remark. Unless noted, the call rests on the fitted dose curve; in most records, active means well fitted curve in the direction sought with a large enough effect; inconclusive means small, poorly fitted or top-dose-only effect, or another doubt; inactive means no such curve, though single readings can be large; an effect the other way counts as inactive or inconclusive. On the % scale 0 is the no-effect control and ±100 the full control effect.

What do the screens show for `COc1ccc(NC(=O)c2ccccc2NS(=O)(=O)c2ccc(CNC(C)=O)cc2)c(OC)c1`?
Giardia FBPA inh: -5.6%; FMDV antiviral: 11.1%; HCV inhibitor: -6.4%; Vaccinia Venus: -19.0%; Vaccinia mCherry: -22.7%; HCMV antiviral: 7.7

How did Cc1cccc(C)c1NC(=O)C1(C)CSCC(=O)N1CCCn1ccnc1 (stereo not given) do in these assays?
FMDV antiviral: -10.3%; Vaccinia Venus: -0.8%; Vaccinia mCherry: -9.2%; HCMV antiviral: -18.3

What do the screens show for `COc1ccc(OCCN2C(=O)c3ccccc3C2=O)cc1`?
Giardia FBPA inh: -0.7%; FMDV antiviral: 53.3%; HCV inhibitor: -2.7%; Vaccinia Venus: 4.7%; Vaccinia mCherry: inactive; HCMV antiviral: 4.8

Results for CCC(c1nnnn1-c1c(C)cccc1C)N1CCN(C/C=C/c2ccccc2)CC1 (stereo not given) ?
FMDV antiviral: -15.0%; Vaccinia Venus: -5.1%; Vaccinia mCherry: 4.7%; HCMV antiviral: -67.7*

Results for COc1ccc([N+](=O)[O-])cc1NCc1cccc([N+](=O)[O-])c1 ?
Giardia FBPA inh: 2.2%; FMDV antiviral: -10.9%; HCV inhibitor: 3.98µM*; Vaccinia Venus: 10µM*; Vaccinia mCherry: inconclusive; HCMV antiviral: -3.3

How did COc1ccc(OC)c(N(CC(=O)NCc2ccccn2)S(C)(=O)=O)c1 do in these assays?
Giardia FBPA inh: 0.3%; FMDV antiviral: 29.7%; HCV inhibitor: 16.8%; HCMV antiviral: 12.4

What do the screens show for `CCOc1ccc(-n2ccnc(SCC(=O)Nc3ccc(OC)cc3OC)c2=O)cc1`?
FMDV antiviral: -27.5%; HCV inhibitor: 8.91µM*; Vaccinia Venus: -29.0%; Vaccinia mCherry: -19.7%; HCMV antiviral: -23.6

How did Cc1ccccc1/C(N)=N/OC(=O)c1ccc(F)cc1 do in these assays?
Giardia FBPA inh: 0.0%; FMDV antiviral: 8.0%; HCV inhibitor: inconclusive; Vaccinia Venus: 1.5%; Vaccinia mCherry: -3.0%; HCMV antiviral: -90.2*

What do the screens show for `COc1ccc(S(=O)(=O)N(C)C)cc1NC(=O)COC(=O)c1nn(C)c(=O)c2ccccc12`?
Giardia FBPA inh: 9.7%; FMDV antiviral: -6.2%; HCV inhibitor: 14.3%; HCMV antiviral: 0.0

What do the screens show for `CC(=O)OC1CC2C(C)(C)C(=O)C=C[C@]2(C)C2CC[C@@]3(C)C(c4ccoc4)OC(=O)C4O[C@@]43[C@]12C` (stereo not given in full)?
Giardia FBPA inh: -2.7%; FMDV antiviral: inconclusive; Vaccinia Venus: -29.0%; Vaccinia mCherry: -2.6%

What do the screens show for `C#CCOc1ccc(CNC[C@H]2O[C@@H](n3cnc4c(N)ncnc43)[C@H](O)[C@@H]2O)cc1`?
FMDV antiviral: -16.3%; HCV inhibitor: 11.0%; Vaccinia Venus: -13.8%; Vaccinia mCherry: -26.2%; HCMV antiviral: -24.6

How did Cc1ccccc1C1(CC(=O)N2CCCCC2C)CC(=O)N(Cc2cccnc2)C1=O (stereo not given) do in these assays?
FMDV antiviral: 6.1%; Vaccinia Venus: 3.2%; Vaccinia mCherry: -10.1%

Results for O=C(CNc1cccc(C(F)(F)F)c1)Nc1cccc(S(=O)(=O)N2CCCC2)c1 ?
FMDV antiviral: -20.9%; HCV inhibitor: 11.2µM*; HCMV antiviral: inconclusive

Results for COc1ccc(-c2nc3c(c4c2C[C@H](c2ccccc2)OC4)CN(S(=O)(=O)c2ccc(Cl)c4nonc24)CC3)c(C)c1 ?
Giardia FBPA inh: -1.1%[12.9 µM]

What do the screens show for `COc1ccc(NC(=O)c2cc(Br)ccc2Cl)c(OC)c1`?
Giardia FBPA inh: 0.5%; FMDV antiviral: 8.4%; HCV inhibitor: inconclusive; Vaccinia Venus: -12.6%; Vaccinia mCherry: -15.6%; HCMV antiviral: -32.0

Results for COc1cc2c(cc1OC)CN(Cc1ccc(C)s1)CC2 ?
Giardia FBPA inh: inconclusive; FMDV antiviral: -5.2%; HCV inhibitor: 11.3%; Vaccinia Venus: -12.2%; HCMV antiviral: -95.1*

Results for Cc1cccc(Nc2nc(-c3ccccc3)nc3ccccc23)c1 ?
FMDV antiviral: -28.9%; Vaccinia Venus: -5.0%; Vaccinia mCherry: -18.8%; HCMV antiviral: -32.5

How did Fc1cccc(Nc2c3c(nc4ccccc24)CCC3)c1 do in these assays?
Giardia FBPA inh: -10.1%; FMDV antiviral: -14.1%; HCV inhibitor: -19.7%; Vaccinia Venus: -6.2%; Vaccinia mCherry: inconclusive; HCMV antiviral: -25.2
